Results as given in PubChem BioAssay (NCI).
The panel holds about 79,000 compounds, 15% with a hit somewhere; the sample as a whole holds those more often. Rule as the data show it: active = growth inhibition above about 70%; inactive = the rest.

Key:
[1] = NCI Yeast Anticancer Drug Screen. Data for the rad50 strain (AID 155);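 also: 0% = growth of vehicle-only cultures of the same strain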; conditions: S. cerevisiae rad50 strain growth inhibition; at 50.0 µM; stronger effect = higher value
How it was run: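 Yeast carrying a defined DNA repair defect were exposed to test compounds, and growth was compared with vehicle-treated controls to give percent inhibition.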

[2] = NCI Yeast Anticancer Drug Screen. Data for the mec2-1 strain (AID 157); conditions: S. cerevisiae mec2-1 strain, at 50.0 µM, stronger effect = higher value
How it was run: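 Test agents were screened against the mec2-1 yeast strain, with defined DNA repair or cell cycle alteration. Growth was scored as inhibition against vehicle-only controls.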

[3] = NCI Yeast Anticancer Drug Screen. Data for the sgs1 mgt1 strain (AID 161);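 also: 0% = growth of cultures given vehicle only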; conditions: S. cerevisiae sgs1 mgt1 strain, at 50.0 µM, stronger effect = higher value
How it was run: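 Genetically altered yeast, compound exposure, growth inhibition relative to vehicle.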

[4] = NCI Yeast Anticancer Drug Screen. Data for the cln2 rad14 strain (AID 165);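 also: 0% = growth equal to vehicle treated cultures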; conditions: S. cerevisiae cln2 rad14 strain, at 50.0 µM, stronger effect = higher value
How it was run: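 Growth of compound-exposed yeast (cln2 rad14 genotype) measured and expressed as inhibition relative to vehicle.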

[5] = NCI Yeast Anticancer Drug Screen. Data for the bub3 strain (AID 167); conditions: S. cerevisiae bub3 mutant strain, at 50.0 µM, stronger effect = higher value
How it was run: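 Compounds were applied to a genetically altered yeast strain carrying a cell-cycle control defect. Growth inhibition was scored against vehicle-treated controls.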

[6] = NCI Yeast Anticancer Drug Screen. Data for the mlh1 rad18 strain (AID 175); conditions: S. cerevisiae mlh1 rad18 strain growth inhibition; at 50.0 µM; stronger effect = higher value
How it was run: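 In this whole-cell yeast screen, a strain with altered DNA damage repair is challenged with compound, and its growth is measured against matched vehicle-treated controls.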

Measured: growth inhibition

CC(C)CCCC(C)[C@H]1CC[C@H]2[C@@H]3CC[C@H]4C[C@@H](CCC=C(c5cc(Cl)c(O)c(C(=O)O)c5)c5cc(Cl)c(O)c(C(=O)O)c5)CC[C@]4(C)[C@H]3CC[C@]12C (some centres not stated) (tested in a mixture with another compound)
inactive: [1] 0.95% | [2] 22.4% | [3] 3.45% | [4] -8.4% | [5] 10.7% | [6] 51.2%

NC(=S)Nc1[nH]c(=S)nc2c1SC1=N/C(=C\c3ccco3)C(=O)N12
inactive: [1] 7.45% | [2] -13.6% | [3] 25.5% | [4] 18.1% | [5] 33.9% | [6] 28.2%

C(=N\N=C\c1c[nH]c2ccccc12)/c1c[nH]c2ccccc12
inactive: [1] -21.6% | [2] -21.9% | [6] 0.25%

CC(=O)[C-](C(C)=O)c1ccccc1.CC(=O)[C-](C(C)=O)c1ccccc1.CC(=O)[C-](C(C)=O)c1ccccc1.[Cl-].[Zr+4]
inactive: [1] 27.4% | [2] 28.8% | [3] 0.35% | [5] 14.8% | [6] 1.65%

COc1c2c(c3c(c1OC)c(=O)c1ccccc1n3C)OCO2
inactive: [1] 6.25% | [2] 10.8% | [3] 16.8% | [4] 8.5% | [5] 8.8% | [6] 13.2%

Cc1cc2nn(C3CCCO3)nc2cc1C (configuration not stated)
inactive: [1] -10.6% | [2] -23.5% | [3] -21.8% | [4] -15.3% | [5] -3.8% | [6] -36.4%
